# According to paper PMC11006913:
# Positions count from the first letter of the chain named.
# Assays:
# Test in all cases: PBM; 200 nM protein, PBS
# Conditions in all cases: dsDNA, one strand shown
# SIX6 [1] = molecular target: T1, SIX6 (Homo sapiens, UniProt O95475 114-200, L167I)
# T1 sequence: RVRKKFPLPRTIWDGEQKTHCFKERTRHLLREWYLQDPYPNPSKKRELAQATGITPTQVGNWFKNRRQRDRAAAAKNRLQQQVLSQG
# SIX6 [2] = molecular target: T2, SIX6 (Homo sapiens, UniProt O95475 114-200, L143V)
# T2 sequence: T1 sequence with L30V, I54L
# SIX6 [3] = molecular target: T3, SIX6 (Homo sapiens, UniProt O95475 114-200, H141N)
# T3 sequence: T1 sequence with H28N, I54L
# SIX6 [4] = molecular target: T4, SIX6 (Homo sapiens, UniProt O95475 114-200, T165P)
# T4 sequence: T1 sequence with T52P, I54L
# SIX6 [5] = molecular target: T5, SIX6 (Homo sapiens, UniProt O95475 114-200, L167M)
# T5 sequence: T1 sequence with I54M
# SIX6 [6] = molecular target: T6, SIX6 (Homo sapiens, UniProt O95475 114-200, L143M)
# T6 sequence: T1 sequence with L30M, I54L
# SIX6 [7] = molecular target: T7, SIX6 (Homo sapiens, UniProt O95475 114-200, L143I)
# T7 sequence: T1 sequence with L30I, I54L
# SIX6 [8] = molecular target: T8, SIX6 (Homo sapiens, UniProt O95475 114-200, T165G)
# T8 sequence: T1 sequence with T52G, I54L
# SIX6 [9] = molecular target: T9, SIX6 (Homo sapiens, UniProt O95475 114-200, T139Q)
# T9 sequence: T1 sequence with T26Q, I54L
# SIX6 [10] = molecular target: T10, SIX6 (Homo sapiens, UniProt O95475 114-200, T165A)
# T10 sequence: T1 sequence with T52A, I54L
# SIX6 [11] = molecular target: T11, SIX6 (Homo sapiens, UniProt O95475 114-200, L167V)
# T11 sequence: T1 sequence with I54V
# SIX6 [12] = molecular target: T12, SIX6 (Homo sapiens, UniProt O95475 114-200)
# T12 sequence: T1 sequence with I54L
# SIX6 [13] = molecular target: T13, SIX6 (Homo sapiens, UniProt O95475 114-200, T165I)
# T13 sequence: T1 sequence with T52I, I54L
Sequence,binding signal (SIX6 [1]),binding signal (SIX6 [2]),binding signal (SIX6 [3]),binding signal (SIX6 [4]),binding signal (SIX6 [5]),binding signal (SIX6 [6]),binding signal (SIX6 [7]),binding signal (SIX6 [8]),binding signal (SIX6 [9]),binding signal (SIX6 [10]),binding signal (SIX6 [11]),binding signal (SIX6 [12]),binding signal (SIX6 [13])
GGATATCC,"11 upbm affinity estimate (log intensity, higher = more binding, comparable within an allelic series)","10.2 upbm affinity estimate (log intensity, higher = more binding, comparable within an allelic series)","10.9 upbm affinity estimate (log intensity, higher = more binding, comparable within an allelic series)","9.51 upbm affinity estimate (log intensity, higher = more binding, comparable within an allelic series)","10.6 upbm affinity estimate (log intensity, higher = more binding, comparable within an allelic series)","10.9 upbm affinity estimate (log intensity, higher = more binding, comparable within an allelic series)","10.2 upbm affinity estimate (log intensity, higher = more binding, comparable within an allelic series)","11 upbm affinity estimate (log intensity, higher = more binding, comparable within an allelic series)","11 upbm affinity estimate (log intensity, higher = more binding, comparable within an allelic series)","10.8 upbm affinity estimate (log intensity, higher = more binding, comparable within an allelic series)","10.9 upbm affinity estimate (log intensity, higher = more binding, comparable within an allelic series)","11 upbm affinity estimate (log intensity, higher = more binding, comparable within an allelic series)","10.9 upbm affinity estimate (log intensity, higher = more binding, comparable within an allelic series)"
GGCCCCGA,"9 upbm affinity estimate (log intensity, higher = more binding, comparable within an allelic series)","8.8 upbm affinity estimate (log intensity, higher = more binding, comparable within an allelic series)","8.92 upbm affinity estimate (log intensity, higher = more binding, comparable within an allelic series)","8.86 upbm affinity estimate (log intensity, higher = more binding, comparable within an allelic series)","8.96 upbm affinity estimate (log intensity, higher = more binding, comparable within an allelic series)","8.93 upbm affinity estimate (log intensity, higher = more binding, comparable within an allelic series)","8.91 upbm affinity estimate (log intensity, higher = more binding, comparable within an allelic series)","9.02 upbm affinity estimate (log intensity, higher = more binding, comparable within an allelic series)","9.12 upbm affinity estimate (log intensity, higher = more binding, comparable within an allelic series)","8.81 upbm affinity estimate (log intensity, higher = more binding, comparable within an allelic series)","8.95 upbm affinity estimate (log intensity, higher = more binding, comparable within an allelic series)","8.99 upbm affinity estimate (log intensity, higher = more binding, comparable within an allelic series)","8.84 upbm affinity estimate (log intensity, higher = more binding, comparable within an allelic series)"
GCCGCGGC,"9.02 upbm affinity estimate (log intensity, higher = more binding, comparable within an allelic series)","8.88 upbm affinity estimate (log intensity, higher = more binding, comparable within an allelic series)","8.98 upbm affinity estimate (log intensity, higher = more binding, comparable within an allelic series)","9.04 upbm affinity estimate (log intensity, higher = more binding, comparable within an allelic series)","8.87 upbm affinity estimate (log intensity, higher = more binding, comparable within an allelic series)","9.03 upbm affinity estimate (log intensity, higher = more binding, comparable within an allelic series)","8.95 upbm affinity estimate (log intensity, higher = more binding, comparable within an allelic series)","9.01 upbm affinity estimate (log intensity, higher = more binding, comparable within an allelic series)","9.14 upbm affinity estimate (log intensity, higher = more binding, comparable within an allelic series)","8.95 upbm affinity estimate (log intensity, higher = more binding, comparable within an allelic series)","9.01 upbm affinity estimate (log intensity, higher = more binding, comparable within an allelic series)","9 upbm affinity estimate (log intensity, higher = more binding, comparable within an allelic series)","8.83 upbm affinity estimate (log intensity, higher = more binding, comparable within an allelic series)"
AGCTCCGC,"9.05 upbm affinity estimate (log intensity, higher = more binding, comparable within an allelic series)","8.96 upbm affinity estimate (log intensity, higher = more binding, comparable within an allelic series)","8.98 upbm affinity estimate (log intensity, higher = more binding, comparable within an allelic series)","8.97 upbm affinity estimate (log intensity, higher = more binding, comparable within an allelic series)","8.95 upbm affinity estimate (log intensity, higher = more binding, comparable within an allelic series)","9.08 upbm affinity estimate (log intensity, higher = more binding, comparable within an allelic series)","9.04 upbm affinity estimate (log intensity, higher = more binding, comparable within an allelic series)","9.04 upbm affinity estimate (log intensity, higher = more binding, comparable within an allelic series)","8.99 upbm affinity estimate (log intensity, higher = more binding, comparable within an allelic series)","8.94 upbm affinity estimate (log intensity, higher = more binding, comparable within an allelic series)","9.1 upbm affinity estimate (log intensity, higher = more binding, comparable within an allelic series)","8.9 upbm affinity estimate (log intensity, higher = more binding, comparable within an allelic series)","9.01 upbm affinity estimate (log intensity, higher = more binding, comparable within an allelic series)"
GTATCAAC,"11.2 upbm affinity estimate (log intensity, higher = more binding, comparable within an allelic series)","10.3 upbm affinity estimate (log intensity, higher = more binding, comparable within an allelic series)","11.3 upbm affinity estimate (log intensity, higher = more binding, comparable within an allelic series)","9.76 upbm affinity estimate (log intensity, higher = more binding, comparable within an allelic series)","10.6 upbm affinity estimate (log intensity, higher = more binding, comparable within an allelic series)","11 upbm affinity estimate (log intensity, higher = more binding, comparable within an allelic series)","10.4 upbm affinity estimate (log intensity, higher = more binding, comparable within an allelic series)","11.4 upbm affinity estimate (log intensity, higher = more binding, comparable within an allelic series)","11.3 upbm affinity estimate (log intensity, higher = more binding, comparable within an allelic series)","11.3 upbm affinity estimate (log intensity, higher = more binding, comparable within an allelic series)","11 upbm affinity estimate (log intensity, higher = more binding, comparable within an allelic series)","11.1 upbm affinity estimate (log intensity, higher = more binding, comparable within an allelic series)","11.1 upbm affinity estimate (log intensity, higher = more binding, comparable within an allelic series)"
AGCGGCGC,"8.85 upbm affinity estimate (log intensity, higher = more binding, comparable within an allelic series)","8.89 upbm affinity estimate (log intensity, higher = more binding, comparable within an allelic series)","8.85 upbm affinity estimate (log intensity, higher = more binding, comparable within an allelic series)","8.89 upbm affinity estimate (log intensity, higher = more binding, comparable within an allelic series)","8.88 upbm affinity estimate (log intensity, higher = more binding, comparable within an allelic series)","8.98 upbm affinity estimate (log intensity, higher = more binding, comparable within an allelic series)","8.84 upbm affinity estimate (log intensity, higher = more binding, comparable within an allelic series)","8.81 upbm affinity estimate (log intensity, higher = more binding, comparable within an allelic series)","8.91 upbm affinity estimate (log intensity, higher = more binding, comparable within an allelic series)","8.86 upbm affinity estimate (log intensity, higher = more binding, comparable within an allelic series)","8.82 upbm affinity estimate (log intensity, higher = more binding, comparable within an allelic series)","8.72 upbm affinity estimate (log intensity, higher = more binding, comparable within an allelic series)","8.83 upbm affinity estimate (log intensity, higher = more binding, comparable within an allelic series)"
CGATACCA,"10.8 upbm affinity estimate (log intensity, higher = more binding, comparable within an allelic series)","10 upbm affinity estimate (log intensity, higher = more binding, comparable within an allelic series)","10.8 upbm affinity estimate (log intensity, higher = more binding, comparable within an allelic series)","9.44 upbm affinity estimate (log intensity, higher = more binding, comparable within an allelic series)","10.3 upbm affinity estimate (log intensity, higher = more binding, comparable within an allelic series)","10.7 upbm affinity estimate (log intensity, higher = more binding, comparable within an allelic series)","10.1 upbm affinity estimate (log intensity, higher = more binding, comparable within an allelic series)","11 upbm affinity estimate (log intensity, higher = more binding, comparable within an allelic series)","11.1 upbm affinity estimate (log intensity, higher = more binding, comparable within an allelic series)","10.8 upbm affinity estimate (log intensity, higher = more binding, comparable within an allelic series)","10.6 upbm affinity estimate (log intensity, higher = more binding, comparable within an allelic series)","10.8 upbm affinity estimate (log intensity, higher = more binding, comparable within an allelic series)","10.6 upbm affinity estimate (log intensity, higher = more binding, comparable within an allelic series)"
